GBA activity: modulators of human glucocerebrosidase; actives 1.1% (n = 48,000); purified enzyme, resorufin glucoside fluorescence (screen aimed at inhibitors), 20 min; P04062; Potency, µM; in the data active = potency below about 15 µM; inconclusive = mostly about 16 µM to 33 µM;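 also: the screen sought inhibitors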
Target sequence (P04062 whole entry, looked up): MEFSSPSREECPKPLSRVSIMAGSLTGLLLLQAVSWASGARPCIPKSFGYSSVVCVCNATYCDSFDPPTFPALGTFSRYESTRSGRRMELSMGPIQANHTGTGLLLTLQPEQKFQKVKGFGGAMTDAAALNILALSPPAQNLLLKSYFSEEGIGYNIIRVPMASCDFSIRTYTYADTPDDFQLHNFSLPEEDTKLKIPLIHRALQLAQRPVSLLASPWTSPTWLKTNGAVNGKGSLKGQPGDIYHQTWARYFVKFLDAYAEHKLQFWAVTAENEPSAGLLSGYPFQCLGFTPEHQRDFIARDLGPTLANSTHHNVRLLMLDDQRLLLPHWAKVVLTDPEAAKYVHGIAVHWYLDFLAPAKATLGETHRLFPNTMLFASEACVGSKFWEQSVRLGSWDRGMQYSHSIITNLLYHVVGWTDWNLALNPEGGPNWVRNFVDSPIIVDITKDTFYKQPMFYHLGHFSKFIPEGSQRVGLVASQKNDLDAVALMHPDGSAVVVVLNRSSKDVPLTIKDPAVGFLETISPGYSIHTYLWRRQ
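Normal human glucocerebrosidase (0.2 nM final) was assayed with resorufin β-D-glucopyranoside (30 uM final) in 50mM citric acid/KH2PO4, 10mM sodium taurocholate, 0.01% tween-20, pH 5.9. Compounds were titrated; fluorescence (Ex 548, Em 600) read after 20 min at RT.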
Bst PK mod: modulators of Bacillus stearothermophilus pyruvate kinase | purified pyruvate kinase, luminescence ATP production; ribose 5-phosphate activator present at AC10 | Potency, µM | actives 1.2% (n = 51,000) | AID 361; in the data active = potency below about 11 µM; inconclusive = mostly about 12 µM to 25 µM;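 the screen sought inhibitors and activators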;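 also: scaled between full activation by ribose 5 phosphate and full inhibition by luteolin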
Luciferase inh: inhibitors of firefly luciferase; P08659; purified firefly luciferase, luminescence, 8 min; Potency, µM (top dose mostly 57.1 µM), for the others: at the top dose activity change, negative = inhibition, hits mostly inhibitors; actives 2.2% (n = 72,000); active = well fitted inhibition curve with a large enough effect; inconclusive = small, poorly fitted or top-dose-only effect; also: % is scaled to controls: 0 for no effect and ±100 for the full control effect; nearly all actives have a fitted effect of over 40% in size
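Firefly luciferase (PKLight detection mix) with 10 uM ATP in pH 7.2 imidazole buffer (KCl, MgCl2, Tween 20, BSA). Compounds tested across a concentration series (qHTS). Luminescence read after 8 min at ambient temperature.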
An asterisk follows results filed as active; i = inactive; u = inconclusive; x = not tested or not shown; [ ] = dose if it differs, or a comment. An excerpt weighted towards active compounds, which were near 3.4% of everything screened. Potency is read from the fitted curve at half-maximal effect.

SMILES	GBA activity	Bst PK mod	Luciferase inh
CCNc1ncc2nc(-c3ccc(Cl)cc3)c(=O)n(-c3ccc(OC)cc3)c2n1	x	x	1%[11.4 µM]
Cc1ccc(NC(=O)c2cccc(Cl)c2)nc1	>77	>57	-8%
Cc1ccc(NC(=O)NC2=N/C(=C(/C#N)C(=O)N3CCCC3)c3ccccc32)cc1	9*	u	-3%
N=C(N)c1ccc(N=Nc2c(O)ccc3c2[nH]c2ccccc23)cc1	x	x	-4%[11.4 µM]
CC1(C)[C@@H]2CC[C@]1(C)[C@@H](OC(=O)/C=C\c1ccccc1)C2	x	x	1%[11.4 µM]
CO[C@@H](C(C)C)[C@@H](C)[C@@H]1OC(=O)C[C@@H]1O	x	x	2%[11.4 µM]
COc1cccc(Cn2c(=O)c(-c3ccc(Cl)cc3)nc3cnc(OC)nc32)c1	x	x	0%[11.4 µM]
Cc1c(C(=O)OCC(C)(C)CN(C)C)oc2ccccc12	>77	x	13µM*
c1ccc2[nH]c(CN3CCN(c4ncnc5c4oc4ccccc45)CC3)nc2c1	>77	x	-2%
Cc1ccc2nc(-c3ccc(NC(=O)c4ccco4)cc3)[nH]c2c1	u	7.2*	5µM*
O=C(Nc1ccc(N2CCOCC2)c(Cl)c1)C1CCCCC1	x	x	-2%
N#CCCn1c(=O)cnc2cnc(Oc3cccc(Cl)c3)nc21	x	x	2%[11.4 µM]
CC1CCC/C(=C\Nc2ccccc2C(=O)O)C1=O (stereo not drawn)	>77	>57	-5%
CC(=O)NC(C)C(=O)OCC(=O)Nc1ccc(Br)cc1 (stereo not drawn)	x	x	-2%
OC1CC2CC[C@H](C1)N2CCCN1c2ccccc2Sc2ccc(Cl)cc21 (stereo partly drawn)	x	x	0%[11.4 µM]
O=C1[C@@H]2[C@@H]3C=C[C@H]([C@@H]2C(=O)N1CN1CCSCC1)[C@@H]1[C@@H]2C(=O)N(CN4CCSCC4)C(=O)[C@@H]2[C@H]31	x	x	2%[11.4 µM]
COC(=O)N1CCC2(CCN(Cc3nccs3)CC2)CC1	x	x	0%[11.4 µM]
O=C(c1cc(C(F)(F)F)cc(C(F)(F)F)c1)N1CCC2(CC1)CN(c1ncccn1)C2	x	x	2%[11.4 µM]
O=C(O)c1cc(N=Cc2ccccc2O)cc(C(=O)O)c1	x	x	0%[11.4 µM]
COc1ccc2[nH]cc(CCNc3ncncc3-c3ccccc3C)c2c1	x	x	1%[2.29 µM]
Cn1c(=O)c(-c2ccc(F)c(F)c2)nc2cncnc21	x	x	1%[11.4 µM]
N[C@H](CCC(=O)NCS(=O)(=O)O)C(=O)O	x	x	2%
c1cncc(-c2nc(NCCN3CCOCC3)c3ccccc3n2)c1	x	x	-2%[2.29 µM]
Cc1ccc2cc3cc(C(=O)N4CC(C)CC(C)C4)oc3nc2c1 (stereo not drawn)	>77	x	-7%
COc1cc(-c2nc(-c3ccccn3)no2)cc(OC)c1OC	x	x	-25%
SMILES	GBA activity	Bst PK mod	Luciferase inh
CCOC(=O)Cc1csc(NC(=O)c2ccc(C)o2)n1	>77	>57	-4%
O=C(c1ccccc1)c1cc(-c2ccccc2)on1	x	1.9*	1.6µM*
CCN1CCN(c2ccc(NC(=O)c3cccnc3)cc2Cl)CC1	6.3*	>57	-2%
Cc1ccc(-c2nnn(CC(=O)N(CC(=O)NCc3ccccc3)c3cccc(C)c3C)n2)o1	>77	4.4*	-2%
Cc1ccc(NC(=O)C2CC=CCC2C(=O)N2CCCCC2)cc1 (stereo not drawn)	>77	>57	1%
COCCNC(=O)c1cc(-c2cccc(OC)c2)on1	>77	u	u
COc1cc(C(=O)Nc2nc(-c3cccs3)cs2)cc(OC)c1OC	>77	i	0%
Cc1cccc(-n2ncc3c(NC(C)C)ncnc32)c1	x	x	13µM*
NC(N)=NNC(=O)C(=O)O	x	x	2%[11.4 µM]
Cc1c(C(=O)NN2CCCCC2)nn(-c2ccc(Cl)cc2Cl)c1-c1ccc(I)cc1	x	x	-1%
CN(C)c1ccc(-c2ccc3ncnc(N(C)Cc4ccco4)c3c2)cc1	x	x	0%[2.29 µM]
CCn1cnc2cc(NCc3cccc(OC)c3O)ccc21	14*	x	-26%
O=C(O)c1cc(-c2ccc3cc4c(cc3c2)OCO4)nc2ccccc12	x	x	2.5µM*
CC(NC(=O)c1cc2ccccc2o1)C(=O)O (stereo not drawn)	>77	>57	1%
N#Cc1ccc(CN2CCC3(CC2)CCN(C(=O)c2csnn2)CC3)cc1	x	x	-2%[11.4 µM]
COc1ccc(C2=Nn3c(nnc3-c3ccc(OC)cc3)SC2)cc1	u	>57	-2%
Cc1nnc(SCc2cnc(-c3ccc(C(C)C)cc3)s2)n1C	>77	0.56*	0.5µM*
COc1ccc(OC)c2[nH]c(=O)c(CCNS(=O)(=O)c3ccccc3)cc12	>77	u	1%
CC(=O)[C@@]1(O)CC[C@@H]2[C@@H]3CCC4=CC(=O)CC[C@@]4(C)[C@H]3CC[C@]21C	x	x	-1%
O=C1[C@H]2[C@H]3[C@H](O)[C@H](O)C/C(=N/OC[C@@H](O)COCc4ccco4)[C@H]3CC[C@@H]2C(=O)N1Cc1ccccc1	x	x	1%[11.4 µM]
COc1cccc(-c2cc(C(=O)N3CCN(c4ncccn4)CC3)c3ccccc3n2)c1	x	x	6.3µM*
Cn1ncc2c(Cl)ncnc21	x	x	3%[11.4 µM]
CCOC(=O)CC1=CC(C)(CC(=O)OCC)C(C#N)(C#N)C(N)=C1C#N (stereo not drawn)	4.8*	>57	-1%
CCN(Cc1cc(Cl)cc(C)c1O)Cc1c(O)ccc2ccccc12	x	x	1%[11.4 µM]
COCCNC(=O)c1cc(-c2ccc3c(c2)OCO3)on1	>77	x	13µM*
SMILES	GBA activity	Bst PK mod	Luciferase inh
Cn1cc(-c2nc3ccccc3[nH]2)c2ccccc21	x	u	13µM*
NC1=NC(c2cn(-c3ccccc3)nc2-c2cccs2)n2c(nc3ccccc32)N1 (stereo not drawn)	12*	>57	0%
CCC(=O)Nc1cccc(-c2nnc(SCC(=O)c3ccccc3)n2C)c1	x	x	16µM*
NC(=O)CSc1nc2sc3c(c2c2ncnn12)CCCC3	>77	1.3*	-2%
COc1cccc2cc(C(=O)C3=C(O)C(=O)N(CCCN4CCOCC4)C3c3ccncc3)oc12 (stereo not drawn)	>77	>57	1%
CN(C)CCCN1CCC2(CCC(C(C)(C)C)CC2)CC1	x	x	3%[11.4 µM]
C=CCOc1c(CNc2nccs2)cccc1OCC	>77	u	13µM*
CCCn1c(C(O)c2ccc3c(c2)OCO3)nc2ccccc21 (stereo not drawn)	>77	>57	-3%
N#CCC(=O)N1CCn2c1nc1ccccc12	>77	>57	-35%
N#Cc1ccccc1NC(=O)c1ccccc1OCC(=O)Nc1ccc2c(c1)oc1ccccc12	11*	>57	3%
O=C(c1ccccc1)[C@@H]1O[C@H]1c1ccc(-c2ccccc2)cc1	x	x	-12%
O=C(c1ccccc1F)N1CCN(Cc2cccc(Cl)c2)CC1	>77	>57	4%
Cc1ccc(C(CC(=O)c2ccco2)SCCO)cc1 (stereo not drawn)	>77	x	25µM*
O=C1CC(c2cccs2)Sc2nc3ccccc3n21 (stereo not drawn)	>77	i	16µM*
COCCNc1ccnc(-c2ccccc2CN(C)C)n1	x	x	3%[2.29 µM]
Cc1cccc(C)c1-n1nnnc1SCSc1nnnn1-c1c(C)cccc1C	>77	3.5*	-1%
CC(C)NC(=O)N1CC2(CCN(C(=O)c3cccn3C)CC2)C1	x	x	-1%[11.4 µM]
c1ccc(Nc2ncncc2-c2ccoc2)cc1	x	x	-2%[2.29 µM]
CCOC(=O)c1cc(=O)n2[nH]c(-c3ccc(C)cc3)cc2n1	>77	>57	-2%
O=C(Nc1nc2c(s1)CCCC2)Oc1ccccc1	>77	>57	-19%
COc1cccc(OCc2nc3ccccc3[nH]2)c1	x	x	13µM*
Cc1noc(/C=C/N(C)C)c1S(=O)(=O)N1CCCC(C(=O)NCc2ccc(Cl)cc2)C1 (stereo not drawn)	14*	>57	1%
COc1ccc(C(=O)Nc2nc3ccccc3[nH]2)cc1OC	>77	i	25µM*
Cc1n[nH]c(C)c1-c1nc2ccccc2[nH]1	>77	>57	0%
COc1ccc(-c2cc(C(=O)N3CCOCC3)c3cc(C)ccc3n2)cc1	>77	x	u
CCOc1ccc(C2C=C(c3ccc(C)cc3)Nc3nnnn32)cc1 (stereo not drawn)	i	>57	1%
Cc1ccc(NCN2C(=O)C3C4C=CC(C4)C3C2=O)cc1 (stereo not drawn)	x	x	-1%
O=C(Nc1ccccn1)c1ccc(NC(=O)c2ccco2)cc1	u	i	25µM*
CN1CCN(C(=O)c2ccc(Cl)c(S(=O)(=O)N3CCCCC3)c2)CC1	x	x	0%

Screens deposited in PubChem by National Center for Advancing Translational Sciences (NCATS).
